FAS TE block = FAS thioesterase (human) inhibition; 360,000 compounds, 0.67% hits; inhibition, % at 15 µM; P49327; recombinant FAS-TE, OMFH fluorogenic substrate, fluorescence endpoint;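 active = compounds whose normalised, plate-corrected inhibition of enzyme fluorescence in the single-dose primary screen is 50% or more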;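 also: 0% = DMSO with enzyme and 100% = substrate without enzyme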
NadD inh = blocks S. aureus nicotinate mononucleotide adenylyltransferase; 360,000 compounds, 0.78% hits; inhibition, % at 20 µM; purified NadD enzyme, colorimetric absorbance read-out; in the data active = inhibition above about 26%
NR3A LBD binder = NR3A (human) ligand-binding domain modulation. AID 1259313. Tm shift relative to glycine control, % at 25 µM. NR3A LBD differential scanning fluorimetry, Tm shift; 0% = protein alone, 100% = glycine-bound protein. 340,000 compounds, 2.5% hits;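 active = melting temperature shift of at least 10% of the positive control shift, at one fixed dose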
rCAG binder = binds r(CAG) RNA repeats | r(CAG) RNA repeat, TO-PRO-1 dye displacement fluorescence | inhibition, % at 3 µM | 370,000 compounds, 1.3% hits | AID 651821;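 active = inhibition above the plate cutoff, the mean of all test compounds on that plate plus 3 SD, cut at about 35% in these data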;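 also: 0% = DMSO alone and 100% = 100 µM mitoxantrone as full dye displacement; higher means more dye released from RNA so lower well fluorescence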
rCAG bind conf = r(CAG) RNA repeat binding, confirmation. AID 652065. 4,300 compounds, 70% hits. TO-PRO-1 dye displacement fluorescence. shares compounds with rCAG binder. inhibition, % at 3 µM;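 active = inhibition above a per-plate cutoff, the mean inhibition of sample wells plus 3 SD, cut at about 35% in these data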;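 also: loss of TO-PRO-1 fluorescence as compound displaces dye from 1x1 AA loop RNA; 0% = DMSO only wells and 100% = 100 µM mitoxantrone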
dCAG dye counter = disrupts DNA CAG TO-PRO-1 complex, flagging rCAG hits | 4,300 compounds, 94% hits | shares compounds with rCAG binder | inhibition, % at 3 µM | d(CAG) DNA oligo TO-PRO-1 dye displacement, fluorescence;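 active = inhibition above its plate's cutoff, the mean test-well inhibition plus 3 SD, cut at about 4.8% in these data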;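 also: 0% = DNA dye mix with DMSO and 100% = 100 µM mitoxantrone; hits displace the dye from DNA and so lower well fluorescence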
DNA CAG DR = DNA CAG dye complex inhibition, dose response counter-screen; shares compounds with rCAG binder; DNA CAG/GTC duplex TO-PRO-1 dye displacement fluorescence; IC50, µM; 250 compounds, 20% hits; AID 686960; in the data active = IC50 below about 10 µM
An asterisk follows results filed as active; i = inactive; nt = no result given. Shown are actives, neighbours in structure and some others; about 4.3% of the full set was active somewhere.

SMILES | FAS TE block | NadD inh | NR3A LBD binder | rCAG binder | rCAG bind conf | dCAG dye counter | others
Cc1ccc(N=C2NC(=O)/C(=C\c3ccco3)S2)cc1 | -3 | 3 | -7 | 42* | 34 | 15*
COc1ccc(CN(C)S(=O)(=O)c2nnc(NC(=O)c3ccccc3Br)s2)cc1 | 1 | -1 | 0 | 73* | 52* | 18*
O=C(O)c1ccc(NC(=O)c2ccc(Cl)cc2)c(NC(=O)c2ccc(Cl)cc2)c1 | 30 | 0 | -3 | 71* | 59* | 23*
CCCCCCCCOC(=O)c1cc([N+](=O)[O-])c(Sc2ncnc3nc[nH]c23)c([N+](=O)[O-])c1 | 5 | 19 | -11 | 38* | 40* | 19*
Cc1cc(C)c2nc(NNC(=O)c3ccc(S(=O)(=O)N4CCCC(C)C4)cc3)sc2c1 (configuration not stated) | 7 | 15 | 5 | 47* | 52* | 23*
O=C1/C(=C/c2cccc(F)c2)SC(=S)N1NS(=O)(=O)c1ccccc1 | 6 | -1 | nt | 62* | 65* | 17*
Oc1ccc(/C(Cc2ccc3ccccc3n2)=N\Nc2ccccc2)c(O)c1 | 12 | 13 | -3 | 13 | nt | nt
CC(C)(C)C(=O)Nc1scc(-c2ccc(-c3ccccc3)cc2)c1C(=O)O | -2 | 3 | -6 | 34 | nt | nt
CCOC(=O)c1c(NC(=O)/C=C/C(=O)O)sc(C)c1-c1ccc(C(C)(C)C)cc1 | 30 | 12 | -1 | 80* | 73* | 34* | DNA CAG DR=7.6*
COc1ccc(CC(=O)Nc2ccc(C(=O)Nc3ccccc3C(=O)O)cc2)cc1OC | -5 | -4 | -3 | 59* | 42* | 9.9*
COC(=O)[C@]12C[C@H](CC(=O)NCc3cccc4ccccc34)C(=O)N(CCc3ccc(OC)c(OC)c3)C1=C[C@H](COCc1ccccc1)O[C@@H]2C | nt | nt | nt | 11 | nt | nt
CCOc1ccc2cc(S(=O)(=O)N3CCCCC3)ccc2c1 | 24 | -3 | -2 | -2 | nt | nt
CCOC(=O)C(=O)N1CCC(C(=O)NC2CCCc3ccccc32)CC1 (configuration not stated) | nt | nt | nt | -1 | nt | nt
Cc1c(NC(=O)C2CCCN(S(=O)(=O)c3ccc(C(C)(C)C)cc3)C2)c(=O)n(-c2ccccc2)n1C (configuration not stated) | nt | nt | nt | -1 | nt | nt
O=C(Cc1ccccc1)NNC(=O)Nc1cccc(Cl)c1 | -4 | 0 | 3 | 0 | nt | nt
C#CCN(C1CC1)S(=O)(=O)c1ccccc1Br | nt | nt | nt | -1 | nt | nt
O=C(CSc1cccs1)Nc1ccc2ccccc2c1 | 19 | -6 | 5 | 0 | nt | nt
O=C(N/N=C/c1cccc2ccccc12)c1ccncc1 | -3 | -4 | -16 | -2 | nt | nt
Cc1ccc(S(=O)(=O)Nc2ccc(-c3nc4ccc(C)cc4s3)cc2)cc1 | 23 | 7 | 16* | 35* | 28 | 12*
CCN(CC)c1ccc(/C=N/NS(=O)(=O)c2ccc(C)c([N+](=O)[O-])c2)cc1 | 36 | 0 | 7 | 0 | nt | nt
C=CCN1C(=O)[C@@H](CC(=O)NCCc2ccccc2OC)[C@]2(C(=O)OCC)CCCCC/C=C/12 | nt | nt | nt | 5 | nt | nt
Cc1ccc(NC(=O)CSCC(=O)Nc2nnc(C3CC3)s2)cc1 | -5 | 1 | 0 | 0 | nt | nt
COc1ccc2c(c1)CNC2CS(=O)(=O)NC1CCCC1 (configuration not stated) | nt | nt | nt | 9 | nt | nt
O=C(Nc1ccc(C(=O)O)cc1)/C(=C\c1ccc2c(c1)OCO2)NC(=O)c1ccccc1 | -10 | 0 | -1 | 7 | nt | nt
O=[N+]([O-])c1cccc(NC(=S)Nc2nc(-c3ccccc3Cl)cs2)c1 | 8 | 19 | 17* | 39* | 36* | 28*
SMILES | FAS TE block | NadD inh | NR3A LBD binder | rCAG binder | rCAG bind conf | dCAG dye counter | others
CCOC(=O)C1=NN(c2ccccc2)C(=O)/C1=C\c1ccc(N(C)C)cc1 | -9 | -1 | -6 | 61* | 63* | 19*
CCOc1cc2c(c3c1C(c1ccccc1)N(S(=O)(=O)c1ccc(C)cc1)C3)C(=O)C=CC2=O (configuration not stated) | 42 | 46* | nt | 60* | 54* | 25*
C=CCSc1nsc(NC(=O)Nc2ccc(F)cc2)n1 | 17 | -3 | 28* | 69* | 20 | 20*
O=C1NC(=NCc2ccccc2)S/C1=C\c1ccccc1 | -9 | 0 | 1 | 7 | nt | nt
Cc1cc(NS(=O)(=O)c2ccc(NC(=O)CSc3nc4sc(C)c(C)c4c(=O)n3Cc3ccco3)cc2)nc(C)n1 | nt | nt | nt | 68* | 63* | 27*
CCOC(=O)C1=C(O)/C(=C/c2ccc(OCC(=O)O)c(OC)c2)SC1=Nc1ccc(OCC)cc1 | 3 | -1 | -3 | 38* | 65* | 21*
COc1ccc(Cc2nnc(NC(=O)Nc3ccc(F)cc3)s2)cc1 | 4 | 6 | -3 | 34 | nt | nt
Cc1oc(-c2ccccc2)cc1C(=O)Nc1cccc(/C=C/C(=O)O)c1 | 8 | 1 | -14 | 47* | 39* | 9.0*
Oc1ccc(/C=N/N(c2ccccc2)c2ccccc2)c(O)c1O | 7 | 37* | nt | 43* | 52* | 28*
Cc1ccc(NCCC(=O)c2cccs2)cc1C | 6 | -4 | -1 | -3 | nt | nt
COC(=O)C[C@H]1CC[C@@H]2[C@@H](COc3ccc(NC(=O)C4CCCCC4)cc3C(=O)N2C)O1 | nt | nt | nt | 0 | nt | nt
Cc1c(N/N=C(\C#N)C(=O)c2ccc(Cl)cc2)c(=O)n(-c2ccccc2)n1C | 2 | 17 | -6 | 37* | 32 | 10*
Cc1ccccc1-c1nnc2n1N=C(c1ccc(O)c(O)c1)CS2 | nt | nt | nt | 10 | nt | nt
Cc1ccc(C)c(S(=O)(=O)Nc2ccccc2C(=O)Nc2ccc(S(=O)(=O)Nc3ncccn3)cc2)c1 | -5 | 7 | 1 | 77* | 51* | 18*
Cc1ccc(S(=O)(=O)Nc2ccccc2NS(=O)(=O)c2ccc(C)cc2)cc1 | 12 | 7 | nt | 71* | 56* | 20*
CC(=O)Nc1ccc(Nc2cc(C)nc3c(-c4ccccc4)c(C)nn23)cc1 | -3 | -4 | -1 | -4 | nt | nt
O=S1(=O)C=CCN1Cc1cn(Cc2cccc(C(F)(F)F)c2)nn1 | nt | nt | nt | 3 | nt | nt
Cc1ccc(C(=O)C(C)N(C(=O)c2ccc(Cl)cc2Cl)N2C(=O)CCCC2=O)cc1 (configuration not stated) | 4 | -5 | 0 | -2 | nt | nt
Cc1ccc(-c2nn(-c3ccccc3)cc2C=C2SC(=S)N(CCS(=O)(=O)O)C2=O)cc1 | 0 | 30* | nt | 87* | 94* | 77*
COc1cc(NC(=O)CSc2ncnc3sc4c(c23)CCCC4)c(C(=O)O)cc1OC | 8 | 9 | -6 | 67* | 53* | 17*

Screening data as filed in PubChem.
